Compound activity: PubChem BioAssay, several laboratories
Compounds with a hit are over-represented: about 2.8% of the library has one in this group of screens.
Shn3 inh set2 – reduces Shn3 3'UTR luciferase signal in osteoblasts. Clone20 osteoblast Shn3 3'UTR firefly luciferase, 24 h. inhibition, % at 12.5 µM. 360,000 tested, 0.52% active;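 active means mean inhibition of at least 75% with every replicate also reaching 75%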;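 further: 0% = median of neutral control wells and 100% = pilot-screen positive control compound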
HIF-2a block – HIF-2a inhibition; 360,000 tested, 0.72% active; 786-0 RCC cells HIF-2a reporter, luciferase luminescence, overnight; inhibition, % at 18.8 µM;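 active means inhibition of the luminescence signal of 40% or more relative to plate controls, in a single-dose primary screen at 18.75 µM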
KKLEB tox – CF airway cell cytotoxicity counter-screen | 360,000 tested, 0.36% active | activity change (cytotoxicity), % at 5 µM | KKLEB CF airway cells viability, ATPlite luminescence, overnight; hits give low values; cells stimulated with P. aeruginosa culture filtrate | AID 602141;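 active means corrected activity change at or below -50% at 5 µM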
CF NFkB block – inhibitors of cystic fibrosis induced NF-kB. 360,000 tested, 0.86% active. inhibition, % at 5 µM. KKLEB NF-kB-GFP reporter, PAF-induced, GFP fluorescence overnight. AID 588850;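 active means at least 50% inhibition at 5 µM, scaled per plate between neutral and stimulator controls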;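 further: PAF is a Pseudomonas aeruginosa culture filtrate used as stimulus; plate controls were PAF-stimulated DMSO wells for no effect and unstimulated DMSO wells for full effect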
TRPM1 prom inh – MITF TRPM1 promoter inhibition in SK-MEL-5 cells. inhibition, % at 12.5 µM. 330,000 tested, 0.83% active. SK-MEL-5 TRPM1 promoter luciferase, 24 h. AID 488899;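 active means mean inhibition across replicates of 60% or more, whatever share of single replicates reaches that level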
Peg3 prom inh-1 – inhibitors of Peg3 promoter | 360,000 tested, 1.7% active | inhibition, % at 20 µM | HeLa PEG-Prom luciferase reporter, luminescence, overnight | AID 588405;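 active means inhibition of at least 50% at 20 µM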
Peg3 prom inh-2 – Peg3 promoter inhibition confirmation. shares compounds with Peg3 prom inh-1. 1,300 tested, 84% active. HeLa PEG-Prom luciferase reporter, luminescence, overnight. inhibition, % at 20 µM;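 active means at 20 µM dose, 40% or more inhibition averaged across four replicates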
CF NFkB inh conf – confirmation of cystic fibrosis induced NF-kB inhibitors; 1,300 tested, 64% active; AID 602472; KKLEB CF airway cells, PAF-induced NF-kB-GFP fluorescence, overnight; shares compounds with CF NFkB block; inhibition, % at 5 µM; in the data active means inhibition above about 40%;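 further: stimulus PAF is a Pseudomonas aeruginosa filtrate and not platelet activating factor; plate controls were DMSO wells with stimulus for no effect and unstimulated DMSO wells for full effect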
HIF-2a conf – HIF-2a inhibition, single concentration confirmation. 786-0 RCC cells, HIF-2a luciferase reporter luminescence, overnight. AID 651580. 1,800 tested, 56% active. inhibition, % at 18.8 µM. shares compounds with HIF-2a block;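 active means mean inhibition across four replicates of at least 40 percent at the single tested concentration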
HIF-1a counter – inhibits HIF-1a reporter, a counter-screen for HIF-2a inhibitors; shares compounds with HIF-2a block; MiaPaCa-2 HIF-1a luciferase reporter, desferoxamine, overnight; inhibition, % at 18.8 µM; 1,800 tested, 72% active; AID 651589;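 active means mean inhibition of the reporter signal across four replicates at the single tested dose of 50% or more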
* hit, by the source's call; nt = no result shown.

SMILES	Shn3 inh set2	HIF-2a block	KKLEB tox	CF NFkB block	TRPM1 prom inh	Peg3 prom inh-1	Peg3 prom inh-2	CF NFkB inh conf	others
COc1ccc(-n2nc(C(=O)NCC(=O)Nc3cc(OC)c(OC)c(OC)c3)c3ccccc3c2=O)cc1OC	13.0	5.7	-26.1	83.0*	11.5	54.7*	44.2*	90.4*
O=C(c1cc(S(=O)(=O)NCc2ccco2)ccc1Br)N1CCOCC1	-6.1	0.5	12.6	-6.5	6.0	-4.8	nt	nt
CCCCC(OC(=O)CN1C(=O)COc2ccccc21)C(=O)NC1CCCCC1 (stereo not drawn)	7.3	2.6	9.2	-2.6	4.0	-3.6	nt	nt
CC1=CC2C(C(O)CC3(C)C2CC(C)C32OCOC23COCO3)C2(C)C/C(=C\O)C(=O)C=C12 (stereo not drawn)	87.5*	95.1*	-95.2*	95.7*	79.7*	101.5*	96.7*	nt	HIF-2a conf=52.5*;HIF-1a counter=107.8*
COc1cccc(CN(C)C(=O)C(CCSC)NS(=O)(=O)c2ccc3c(c2)OCCO3)c1OC (stereo not drawn)	21.0	6.7	14.8	73.8*	-6.2	55.9*	62.2*	79.0*
Cc1ccc(S(=O)(=O)/N=C(\CCl)N2CCOCC2)cc1	-29.3	24.1	-13.9	57.5*	22.9	57.6*	39.0	70.2*
FC(F)Sc1ccc(NC(=S)NC(c2ccccc2)c2ccccc2)cc1	57.1	-11.4	-45.2	50.7*	32.4	52.8*	95.2*	57.0*
COc1cccc(OC)c1C(=O)Nc1cc(C)nn1-c1nc2ccccc2[nH]1	-7.6	-33.7	-17.0	78.2*	7.1	54.2*	70.8*	53.2*
S=C(CN1CCCC1=S)NCCc1ccccc1	-0.7	7.8	1.9	-6.3	16.8	3.5	nt	nt
Cc1[nH]nc(-c2ccc(O)cc2O)c1-c1ccc(Cl)cc1	40.6	19.4	1.3	-2.3	17.2	30.1	nt	nt
Cc1ccc(S(=O)(=O)NC(CC(C)C)C(=O)NCC(c2ccco2)N2CCCCC2)cc1 (stereo not drawn)	47.4	80.0*	13.1	-22.5	59.0	74.7*	85.1*	nt	HIF-2a conf=87.8*;HIF-1a counter=93.1*
COc1ccc(N(CC(=O)N/N=C/c2ccccc2OC)S(=O)(=O)c2ccccc2)cc1	-6.2	13.3	8.9	-13.7	5.0	-0.5	nt	nt
CC(NCC(O)COc1ccc(Br)cc1)c1ccccc1 (stereo not drawn)	11.2	7.3	-5.7	-3.3	-12.7	-16.2	nt	nt
O=C(NCC(=O)N1CCCCCCC1)c1ccc(Cl)c(Cl)c1	-47.9	-72.0	-8.4	9.5	nt	-30.9	nt	nt
CC(C)C(NS(=O)(=O)c1cccc2nsnc12)C(=O)N1CCCCC1 (stereo not drawn)	3.0	12.7	-2.2	17.3	-1.8	-3.7	nt	nt
CC(=O)c1cccc(Nc2nc(-c3cccc([N+](=O)[O-])c3)cs2)c1	-58.3	-195.7	3.7	-48.2	-70.0	-191.4	nt	nt
Clc1ccc(C2Nc3cccc4cccc(c34)N2)c(Cl)c1	12.1	-8.8	-8.7	-5.7	8.0	10.7	nt	nt
CCOC(=O)c1sc(-c2ccc(Cl)cc2Cl)nc1O	-1.4	-82.0	-0.9	-6.2	-12.8	-31.4	nt	nt
O=[N+]([O-])c1nn(-c2ccc3c(c2)OCCO3)n(O)c1=Nc1ccc(Cl)cc1	47.2	61.0*	16.7	-7.8	63.7*	71.9*	74.3*	nt	HIF-2a conf=76.9*;HIF-1a counter=100.5*
COc1ccccc1CN(C)C(=O)c1cc(-c2cc(OC)c(OC)c(OC)c2)nc2ccccc12	38.2	-1.7	-32.2	73.8*	22.5	53.2*	55.8*	9.5
